Out of some 300,000 compounds screened, about 37,000 (12%) were called active. Rule as the data show it: active = max response mostly above about 13% (no sharp cut-off); inactive = mostly below about 14%. Only a selection was taken, and actives are over-represented in it overall.
Assay: Cycloheximide Counterscreen for Small Molecule Inhibitors of Shiga Toxin; also: read at 38.3 µM for the half of the compounds with a filed dose; 0% is about no effect
Settings: cell reporter, cycloheximide protein synthesis inhibition counterscreen; stronger effect = higher value

| Compound | max response |
| --- | --- |
| CCCn1nnnc1NCc1ccc(OC)cc1 | -1.31% (inactive) |
| Cc1cc(C)nc(NS(=O)(=O)c2ccc(N/C=C\C(=O)c3cccs3)cc2)n1 | 36.2% (active) |
| Cc1nc(-c2ccc(Cl)cc2)sc1C1(C)CC(c2ccccc2F)=NO1 (stereo not given) | 20.7% (active) |
| O=C(O)c1ccc(NC(=O)c2cn(-c3ccccc3)nc2-c2ccc(Cl)cc2)cc1 | 10.4% (inactive) |
| Cc1ccnc(NS(=O)(=O)c2ccc(NC(=O)c3oc4ccc(F)cc4c3C)cc2)n1 | -2.51% (inactive) |
| COc1cccc(-n2nc(C(=O)N3CCN(Cc4ccccc4)CC3)c3ccccc3c2=O)c1 | 1.57% (inactive) |
| COc1ccc(C(=O)Oc2cc(/C=N/NS(=O)(=O)c3ccc(C)cc3)ccc2OC)cc1 | 1.6% (inactive) |
| Cc1ccc2nc(-c3ccc(NC(=O)c4cccnc4)cc3)oc2c1 | 49.6% (active) |
| COc1ccc(C(=O)CSc2nnc(-c3ccco3)o2)cc1 | 11.4% (inactive) |
| Cc1nccn1CC(=O)N/N=C/c1ccc(O)c(O)c1 | -1.27% (inactive) |
| CC(=O)Nc1ccc(NC(=O)CC2CCCC2)cc1 | 20.7% (active) |
| Cc1ccc2c(c1)C(c1ccccc1)N(C(=O)c1ccc(F)cc1)CC(=O)N2 (stereo not given) | -3.35% (inactive) |
| O=C1CCC(=O)N(c2ccccc2)N1 | 4.98% (inactive) |
| CSc1ccccc1NC(=O)c1cc(C2CC2)on1 | 37.7% (active) |
| COc1ccccc1N1CCN(c2ncnc3sc(C)c(-c4ccccc4)c23)CC1 | 23.3% (inactive) |
| CCNC(=O)N1c2ccccc2Sc2ccccc21 | -0.857% (inactive) |
| O=C(/C=C/c1ccco1)Nc1cccc(-c2nc3ccccc3[nH]2)c1 | 51.8% (active) |
| Cc1nn(Cc2ccc(Cl)c(Cl)c2)c(C)c1NC(=O)c1cc(C2CC2)on1 | -1.12% (inactive) |
| NC(=O)C1CCCN(CC(=O)N2CCN(c3ccccc3)CC2)C1 (stereo not given) | -4.9% (inactive) |
| COc1ccccc1C1C(C#N)=C(N)Oc2c1c(-c1ccccc1)nn2-c1ccccc1 (stereo not given) | 10.5% (inactive) |
| NC(=O)c1ccccc1N=Cc1ccc2ccccc2c1 | 38.3% (active) |
| CCn1c(SCC(=O)Nc2nc(C)cs2)nnc1C(C)NC(=O)c1ccccc1 (stereo not given) | 1.33% (inactive) |
| Cc1oc2cc3oc(=O)ccc3cc2c1C | 25.5% (active) |
| CC(C)CCn1c(=O)c2c(nc3n2CCCN3Cc2ccccc2)n(C)c1=O | -1.82% (inactive) |

| Compound | max response |
| --- | --- |
| c1ccc2cc3c(NCCN4CCOCC4)ccnc3cc2c1 | -2.42% (inactive) |
| COCCCn1c2nc3ccccc3nc2c2c(=O)n(Cc3ccc(Cl)cc3)c(C)nc21 | 1.89% (inactive) |
| Cc1nnsc1C(=O)N/N=C/c1ccccc1Cl | -0.513% (inactive) |
| CC(C)Cn1c(N)c(C(=O)COC(=O)CN2C(=O)C3CC=CCC3C2=O)c(=O)n(C)c1=O (stereo not given) | 1.25% (inactive) |
| CC(=O)Nc1ccc(SCC(=O)Nc2ccccc2Oc2ccccc2)cc1 | 0.468% (inactive) |
| O=C(NC(Cc1c[nH]c2ccccc12)C(=O)N/N=C/c1ccc(Br)cc1)c1cccs1 (stereo not given) | 1.73% (inactive) |
| COc1ccc(-c2noc(-c3ccc(C)cc3)n2)cc1 | 39.5% (active) |
| Cc1onc(-c2ccccc2)c1C(=O)Nc1ccccc1C#N | 3.86% (inactive) |
| NS(=O)(=O)c1ccc(CCNc2nc(C(F)(F)F)nc3ccccc23)cc1 | -0.703% (inactive) |
| CN(CC(=O)Nc1ccc(F)cc1)CC(=O)Nc1ccc(Cl)c(S(=O)(=O)N2CCOCC2)c1 | -2.41% (inactive) |
| COc1ccc(OC)c(CNC(=O)CCc2nc(-c3cccs3)no2)c1 | -2.6% (inactive) |
| C=CCN(CC=C)C(=O)Nc1ccc(OCC)cc1 | 12.5% (inactive) |
| Cc1cc(C)nc(N(C#N)CC(=O)Nc2ccccc2)n1 | -2.23% (inactive) |
| OCCNCc1cccc(OCc2ccccc2Cl)c1 | -3.04% (inactive) |
| CCN(CC)CCNC(=O)c1sc2ncn(CC(=O)Nc3ccc(C)c(Cl)c3)c(=O)c2c1C | -6.12% (inactive) |
| COC(=O)CN1C(=O)[C@H]2[C@@H](/C=C/c3ccccc3)N3C(=O)CN(Cc4ccccc4)C(=O)[C@@]3(Cc3ccccc3)[C@H]2C1=O | -3.52% (inactive) |
| COCCCNc1nc2ccccc2nc1NS(=O)(=O)c1ccc(F)cc1 | -1.37% (inactive) |
| CCOC(=O)C1(Cc2ccc(Cl)cc2)CCN(C(C)CCn2cccn2)CC1 (stereo not given) | -3.1% (inactive) |
| COc1ccc2ccccc2c1CNCc1ccccn1 | 20.7% (active) |
| O=C(Cn1nc(C(F)(F)F)c2c1CCC2)NCc1ccc(F)cc1 | 0.318% (inactive) |
| O=C(CN1CCN(S(=O)(=O)c2cc(Cl)ccc2Cl)CC1)c1ccc(O)c(O)c1 | 6.66% (inactive) |
| CCC1(C(=O)c2ccccc2)C(c2cccc([N+](=O)[O-])c2)C1(C(=O)OC)C(=O)OC (stereo not given) | -5.04% (inactive) |
| O=C(NCc1ccccc1)C(c1ccccc1)N(C(=O)c1csnn1)c1ccc(F)cc1 (stereo not given) | -4.47% (inactive) |
| COC(=O)c1nc(NC(=O)c2ccc(C(C)(C)C)cc2)n[nH]1 | 4.76% (inactive) |

| Compound | max response |
| --- | --- |
| Cc1ccc(-c2noc(CNC(=O)c3ccoc3C)n2)cc1 | 11% (inactive) |
| CCN1CCN(C(=O)c2cc3cc4ccc(OC)cc4nc3s2)CC1 | 15.1% (active) |
| COc1ccc(NC(=O)c2cn(-c3ccccc3)nc2SC)cc1 | 15.2% (active) |
| CC(=NCC1CCCO1)c1c(O)n(-c2ccccc2)c(=O)[nH]c1=O (stereo not given) | 4.02% (inactive) |
| Cc1ccc(NC(=O)N2CCC(O)(c3cccnc3)CC2)cc1 | -0.6% (inactive) |
| CCOc1ccc(C(=O)Nc2cccc(-c3ccc4nncn4n3)c2)cc1 | -0.39% (inactive) |
| CC(=NCc1ccco1)C1=C(O)c2ccccc2C1=O | 24.6% (inactive) |
| CC1CCC(NC(=O)CN(C)S(=O)(=O)c2ccc3c(c2)c(=O)n(C)c(=O)n3C)CC1 (stereo not given) | -2.52% (inactive) |
| C=CCOc1ccc(/C=C/C(=O)OCC(=O)NC2CCCCCC2)cc1 | -2.39% (inactive) |
| FC(F)(F)c1nc2ccccc2nc1N/N=C/c1ccc(Cl)cc1 | -0.973% (inactive) |
| CC12COC3(C(=O)Nc4ccc(Cl)cn4)CC1CCC32C (stereo not given) | -1.53% (inactive) |
| O=C(Nc1cccc(Cl)c1)c1cncn1-c1ccc(F)cc1 | 6.32% (inactive) |
| O=C(NCc1ccncc1)C1CCCN(S(=O)(=O)c2ccc(Br)cc2)C1 (stereo not given) | 1.08% (inactive) |
| COC(=O)c1ccccc1NC(=O)C1CCN(S(=O)(=O)c2cc(OC)ccc2OC)CC1 | -2.41% (inactive) |
| CCN(CC)S(=O)(=O)c1ccc(-c2cn3ccc(C)cc3n2)cc1 | 45.6% (active) |
| Cc1cc(C)c2oc(C(=O)Nc3ccc(S(=O)(=O)Nc4nccc(C)n4)cc3)cc(=O)c2c1 | 5.57% (inactive) |
| CN(C(=O)c1ccccc1)c1nccnc1C#N | -1.74% (inactive) |
| COc1cc(OC)cc(-c2nc(=S)n3ccsc3n2)c1 | -1.36% (inactive) |
| CC(=O)N1CCCc2cc(S(=O)(=O)N3CCCC(C(=O)N4CCN(c5cccc(Cl)c5)CC4)C3)ccc21 (stereo not given) | 8.4% (inactive) |
| Cc1cccc(NC(=S)NC(=O)c2ccc(Br)o2)c1 | 34.5% (active) |
| CCOC(=O)C1CCN(Cc2nnc(-c3cccc(Br)c3)o2)CC1 | -0.93% (inactive) |
| O=C(O)CC1=C(Nc2ccccc2)C(=O)N(c2ccccc2)C1c1ccc(Cl)cc1 (stereo not given) | 38.1% (active) |
| CCOc1ccc2cc(C#N)c(SCC(=O)OC)nc2c1 | 26.6% (active) |
| CCOC(=O)C(CC)Sc1ncnc2c1nnn2-c1ccc(F)cc1 (stereo not given) | -1.76% (inactive) |

| Compound | max response |
| --- | --- |
| COc1ccc(/C=N\NC(=O)c2sc(N)nc2C)cc1OC | 16.4% (active) |
| COc1ccccc1OCCn1c(SCC(N)=O)nc2ccccc21 | -1.3% (inactive) |
| Cc1cc(C)n(CCC(=O)N2CCN(S(=O)(=O)c3ccc(C)c(C)c3)CC2)n1 | -4.77% (inactive) |
| Fc1cccc(Cl)c1CSc1ccc(-c2ccco2)nn1 | 39% (active) |
| O=C(Nc1ccon1)c1sc2ccccc2c1Cl | 64.4% (active) |
| COc1ccc(NC2=CC(=S)NC(C)(C)C2)cc1 | -1.18% (inactive) |
| COc1cccc(NC(=O)CN(C)CC(=O)Nc2ccc3c(c2)CCC3)c1 | 4.53% (inactive) |
| CS(=O)(=O)N(CC(=O)N1CCN(Cc2ccccc2)CC1)c1ccc2c(c1)OCCO2 | -2.95% (inactive) |
| CCc1ccc(Oc2nc([N+](=O)[O-])nn2C)cc1 | -1.09% (inactive) |
| Cc1cccc([C@H]2[C@@H]3C=CC[C@@H](C)[C@@H]3C(=O)N2Cc2ccccc2)c1 | -6.21% (inactive) |
| O=C(COc1cc2oc(=O)c3c(c2cc1Cl)CCC3)NCCCN1CCOCC1 | 6.01% (inactive) |
| O=C1CSC(c2cccc(F)c2)N1c1ccc(O)cc1 (stereo not given) | -1.44% (inactive) |
| COc1ccc(-n2nnnc2SCC(=O)NCc2cccs2)cc1 | -3.1% (inactive) |
| Cc1nn(-c2ccccc2)c(C)c1NC(=O)COc1ccc(Cl)cc1Cl | -1.6% (inactive) |
| CN1C(=O)[C@H]2[C@@H](C3CC3)N3C(=O)CN(Cc4ccccc4)C(=O)[C@@]3(C)[C@H]2C1=O | -0.826% (inactive) |
| NC(=O)c1ccc(Nc2ccc3nonc3c2[N+](=O)[O-])cc1 | 6% (inactive) |
| c1ccc2c(NC3C4CC5CC(C4)CC3C5)nc(N3CCOCC3)nc2c1 (stereo not given) | -3.82% (inactive) |
| O=c1[nH]n(-c2ccc([N+](=O)[O-])cc2)c(=O)c2ccccc12 | -2.65% (inactive) |
| CC(=O)Nc1ccccc1NC(=O)c1cc(C)cc(C)c1 | -1.4% (inactive) |
| CN1C/C(=C/c2cccs2)C(=O)/C(=C\c2cccs2)C1 | 35.9% (active) |
| CN(Cc1ccccc1)C(=O)CSc1nc2ccccc2[nH]1 | 39.7% (active) |
| COC(=O)c1ccccc1NS(=O)(=O)c1ccc2[nH]c(=O)[nH]c2c1 | -1.95% (inactive) |
| COc1ccccc1Oc1ccc(N2CC(C(=O)OCC(=O)c3ccc(F)cc3)CC2=O)cc1 (stereo not given) | 1.71% (inactive) |

Reference: PubChem BioAssay AID2314 (National Center for Advancing Translational Sciences (NCATS), 2010)
